Reference: PubChem BioAssay (NCI)
About 79,000 compounds went through this panel and 15% of them were active in at least one assay; those are over-represented in the sample as a whole. Cut-off read from the data, not from the text of the source: active = growth inhibition above about 70%; inactive = the rest. Where a SMILES comes first, the peptide text is derived from it. [ ]: non-standard residue; d: D form. The star is where a group is joined. ξ: configuration not given here. ξV = CC(C)C(N)C(=O)O; ClAc = O=C(CCl)*

What was measured:
[1] = NCI Yeast Anticancer Drug Screen. Data for the rad50 strain (AID 155);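 note: 0% = growth of vehicle-only cultures of the same strain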; settings: S. cerevisiae rad50 strain growth inhibition; at 50.0 µM; active compounds read high
Procedure, shortened: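 Growth of the mutant yeast was measured after compound exposure and referenced to vehicle-treated cultures.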

[2] = NCI Yeast Anticancer Drug Screen. Data for the mec2-1 strain (AID 157); settings: S. cerevisiae mec2-1 strain, at 50.0 µM, active compounds read high
Procedure, shortened: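 Test agents were screened against the mec2-1 yeast strain, with defined DNA repair or cell cycle alteration. Growth was scored as inhibition against vehicle-only controls.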

[3] = NCI Yeast Anticancer Drug Screen. Data for the mlh1 rad18 strain (AID 175); settings: S. cerevisiae mlh1 rad18 strain growth inhibition; at 50.0 µM; active compounds read high
Procedure, shortened: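 In this whole-cell yeast screen, a strain with altered DNA damage repair is challenged with compound, and its growth is measured against matched vehicle-treated controls.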

Measured: growth inhibition

Nc1ccccc1CCc1ccccc1N
inactive: [1] 18.2% | [2] -10.1% | [3] 12.4%

CC(=O)CC1CCCC(CC(C)=O)N1C (stereo unspecified)
inactive: [1] -9.3% | [2] -19.2% | [3] 0.2%

COc1ccc2ccccc2c1/C=N/N1CCCCC1
inactive: [1] 32.3% | [2] 19.6% | [3] 1.05%

N#C/C(=C\c1ccc(-c2ccccc2)cc1)C(N)=O
inactive: [1] 32% | [2] 8.6% | [3] 27.6%

Cc1ccc(N2C(=O)CC(Sc3ccccc3N)C2=O)cc1 (stereo unspecified)
inactive: [1] -8.75% | [2] -17.4% | [3] -9.3%

C=CCOc1cccc(OCC=C)c1C
inactive: [1] -14.9% | [2] -20% | [3] -3.9%

C[N+]12CCC34c5ccccc5NC3C3C(CC(=O)[O-])OCC=C(C1)C3CC42 (stereo unspecified)
inactive: [1] -7.55% | [2] -45% | [3] -31%

COc1ccc(CCN2C(=O)CSC2=S)cc1OC
inactive: [1] -14% | [2] -17.4% | [3] -2.6%

O=C1CCC2CN3CCc4c([nH]c5ccccc45)C3CC2C1 (stereo unspecified)
inactive: [1] 26.2% | [2] 14.4% | [3] 32.7%

OCC1OC(Nc2ccccc2O)C(O)C(O)C1O (stereo unspecified)
inactive: [1] 41.5% | [2] 15.6% | [3] 25.7%

Clc1ccc(C(c2cccs2)N2CCNCC2)cc1 (stereo unspecified)
inactive: [1] 5.45% | [2] -2.75% | [3] 5.35%

CN(C)/C=C/C(=O)c1ccccc1[N+](=O)[O-]
inactive: [1] 16.7% | [2] -11.4% | [3] 12.2%

CCOC(=O)c1nc2cc(C)c(C)cc2[nH]c1=O
inactive: [1] 5.45% | [2] -5.4% | [3] -1.85%

CN(C)c1ccc(C2=C([O-])C(=C3C=CC(=[N+](C)C)C=C3)C2=O)cc1
inactive: [1] -10.4% | [2] -15.2% | [3] -5.55%

Cc1ccc2nc3c(nc2c1)-c1cccc2cccc-3c12
inactive: [1] -18.6% | [2] -43% | [3] -12.4%

CC(=O)CC(=O)N1CCN(C(=O)CC(C)=O)CC1
inactive: [1] -16.9% | [2] -16.8% | [3] -23.3%

C[N+]12OC3CC1C1OC1C2C3 (stereo unspecified)
inactive: [1] -4.55% | [2] -9.4% | [3] 25.4%

CCC(=O)N/N=C/C=N/NC(=O)c1ccncc1
inactive: [1] -30.7% | [2] -31.8% | [3] -7.25%

S=C=NC1CCCCCCCCCCC1
inactive: [1] 18.9% | [2] -3.9% | [3] 36.6%

O=C(CCc1ccc(O)cc1)N/N=C/c1cc(Br)ccc1O
inactive: [1] -29.6% | [2] -38.4% | [3] -20.6%

C(=NCC1CCC(CN=Cc2ccco2)CC1)c1ccco1 (stereo unspecified)
inactive: [1] -21% | [2] -24.8% | [3] -12.5%

O=C(/C(=N/N=C\c1ccc([N+](=O)[O-])cc1)c1ccccc1)c1ccccc1
inactive: [1] -10.6% | [2] -18.4% | [3] -1.25%

O=C(CN1C(=O)c2ccccc2C1=O)c1ccc(Br)cc1
inactive: [1] 14.2% | [2] 16.1% | [3] 12.9%

CCCCCCCCCCCCOc1ccccc1C=O
inactive: [1] 1.5% | [2] -29.8% | [3] -17.4%

Cc1ccccc1CC1c2[nH]c3ccccc3c2CCN1C (stereo unspecified)
inactive: [1] -9.95% | [2] -50.5% | [3] -22.4%

CCOC(=O)c1sc(N)nc1-c1ccccc1
inactive: [1] 10.7% | [2] 4% | [3] 24.6%

CC1CCN(c2ccc([N+](=O)[O-])cc2[N+](=O)[O-])CC1
inactive: [1] 42.2% | [2] 3.85% | [3] 25.6%

COc1ccc(-c2cc(=O)c3ccc(O)cc3o2)cc1
inactive: [1] 7.55% | [2] -13.3% | [3] 38%

O=C(N/N=C/c1ccc2c(c1)CCC2)c1cccc([N+](=O)[O-])c1
inactive: [1] -17.9% | [2] -30.9% | [3] -15.8%

Cc1ccccc1Nc1n[nH]c(=S)s1
inactive: [1] 46.1% | [2] 17.8% | [3] 33%

NS(=O)(=O)c1ccc(NC(=O)/C=C/C(=O)O)cc1
inactive: [1] -11.9% | [2] -10.4% | [3] -4%

O=C1NC(C2CC3C=CC2C3)Nc2ccccc21 (stereo unspecified)
inactive: [1] 6.75% | [2] 0.8% | [3] 2.7%

Cc1ccc(NC(=O)/C=C/C(=O)O)c(NC(=O)/C=C/C(=O)O)c1
inactive: [1] 4.8% | [2] -1.15% | [3] 28.8%

Cn1/c(=N/Sc2nnnn2-c2ccccc2)sc2ccccc21
inactive: [1] 13.6% | [2] -13.9% | [3] 29.9%

COc1cc(/C=N/NC(=O)c2cccs2)cc(OC)c1OC
inactive: [1] -12.8% | [2] -26.1% | [3] -13.3%

COc1ccc(NC(=S)N(C)C)cc1
inactive: [1] 19.5% | [2] -11% | [3] 3.1%

O=C(CN1CCOCC1)Nc1cccc(C(F)(F)F)c1
inactive: [1] -33.7% | [2] -31.4% | [3] -35.4%

C=CCNC(=O)C(O)C(O)C(=O)NCC=C (stereo unspecified)
inactive: [1] -25.1% | [2] -32.5% | [3] -21.2%

O=C(/C=N/O)Nc1cc(Cl)ccc1Cl
inactive: [1] 17.6% | [2] 15.4% | [3] 17.3%

CCOc1ccc(/C=C(/C#N)C(N)=O)cc1
inactive: [1] 9.7% | [2] -8.1% | [3] 9.05%

CCCCCCC(=O)CCCC(C)CCCC(C)C (stereo unspecified)
inactive: [1] -13.5% | [2] -23.6% | [3] -3.85%

CCCCCCCCCCCC(=O)CCCCC
inactive: [1] -29.5% | [2] -17.1% | [3] -29.4%

CCCCCCCCCCCCCCCCOc1ccc(C)cc1
inactive: [1] -14.3% | [2] -29.5% | [3] -27.9%

CC1(O)CC2CC1C(C(=O)O)C2C(=O)O (stereo unspecified)
inactive: [1] -0.85% | [2] -27.6% | [3] -15.1%

Cc1ccc(CNc2ccc(I)cc2)cc1
inactive: [1] 37.5% | [2] 37.9% | [3] 33.9%

COc1ccc(C(C#N)N2CCOCC2)cc1 (stereo unspecified)
inactive: [1] 17.8% | [2] -11.7% | [3] 5.35%

C(=C/c1ccc(/C=C/c2ccccc2)cc1)/c1ccccc1
inactive: [1] -22.1% | [2] -13.9% | [3] -26.8%

COc1ccc(/C=C(\C#N)c2ccc(C)cc2)cc1OC
inactive: [1] 50.4% | [2] 52.8% | [3] 38.1%

COc1ccc(N=c2ssc(SC)c2-c2ccccc2)cc1
inactive: [1] 15.4% | [2] -11.4% | [3] -0.8%

Cc1ccc(CNc2cc(C)ccn2)cc1
inactive: [1] 42.9% | [2] 23.9% | [3] 26.9%

Clc1nc(Oc2ccccc2)nc(-c2cn(-c3ccccc3)c3ccccc23)n1
inactive: [1] 2.05% | [2] -12.6% | [3] -6.35%

CC(C)C(NC(=O)CNC(=O)CCl)C(=O)O (stereo unspecified) (ClAc-Gly-[ξV]-OH)
inactive: [1] 7.6% | [2] -16.5% | [3] 4.1%

CCCCCCCC/C=C\CCCCCCCCOC(N)=O
inactive: [1] -30.7% | [2] -26.8% | [3] -17.1%

COC(=O)c1cc(NC(=O)CC(=O)c2cccc(N)c2)cc(C(=O)OC)c1
inactive: [1] -3.8% | [2] -12.8% | [3] 8.4%

CC12CC3(C)CC(C)(C1)CC(C(Cl)C(=O)O)(C2)C3 (stereo unspecified)
inactive: [1] 50.7% | [2] 22.8% | [3] 29.2%

CC(=O)NCc1cc(CNC(C)=O)c(C)cc1C
inactive: [1] -17.5% | [2] -13.7% | [3] -23.6%

COc1ccc(-c2cc(=O)c3c(C)cc(O)cc3o2)cc1OC
inactive: [1] 6.55% | [2] 7.6% | [3] 44.2%

C=CCNC(=S)N/N=C\c1cc(OC)c(OC)c(OC)c1
inactive: [1] -18.8% | [2] -44.5% | [3] -34.6%

O=C1OC(c2ccccc2)=N/C1=C/c1cccs1
inactive: [1] 6.85% | [2] -23.1% | [3] -24.8%

CC1(C)OC(=O)C(=Cc2c(Cl)cccc2Cl)C(=O)O1
inactive: [1] 0.05% | [2] 7.85% | [3] -7.3%

COc1ccccc1N1C(=O)CC(Sc2ccccc2N)C1=O (stereo unspecified)
inactive: [1] -2.4% | [2] -19.4% | [3] 13.1%

COc1ccc(/C(C#N)=C2C=C(Cl)/C(=N/O)C=C/2Cl)cc1
inactive: [1] -6.55% | [2] -7.45% | [3] -19.2%

Cc1nc2c(Cl)cc(Cl)c(Cl)c2s1
inactive: [1] 9.65% | [2] 5.15% | [3] 51.1%

O=C(O)/C=C/C(=O)Nc1cc(Cl)ccc1Cl
inactive: [1] 9.6% | [2] 12.1% | [3] 24.6%

COc1cc(C(=O)N/N=C/c2ccc(N(C)C)cc2)cc(OC)c1OC
inactive: [1] -32.2% | [2] -45.2% | [3] -20.8%

NC(=O)c1ccccc1OCC(O)CO (stereo unspecified)
inactive: [1] -7.6% | [2] -24.4% | [3] 26.1%

COc1cccc(N2C(=O)CSC2=S)c1
inactive: [1] 32.7% | [2] 7.95% | [3] 46.8%
